The source of these data is PubChem BioAssay (NCI).

About 83,000 compounds went through this panel and 20% of them were active in at least one assay; those are over-represented in the sample as a whole.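 Negative percent growth values reflect cell death: -40 means 40% of the cells present at the start died, and -100 means all died.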 A number with no mark means an inactive call. Rule for the calls: active = growth percent below 10; inactive = the rest.

For the experiment, the system named is KM12 colon. Put plainly: NCI-60 one-dose screen, 48 h (100 = growth as untreated, 0 = no growth, -100 = all killed). To be noted: 10 µM unless noted.
For the compound `CC(=O)OC[C@H](O)[C@@]1(O)CC[C@H]2[C@@H]3CCC4=CC(=O)CC[C@]4(C)[C@H]3[C@@H](O)C[C@@]21C`, the growth was 105%. In the case of `Cc1ccccc1-n1nnc(C(=O)Nc2ccc(-c3ccccc3)cn2)c1C`, the growth was 53% [50 µM]. Take `C=C1CC[C@@H]2[C@@](C)(CCC[C@]2(C)C(=O)O)[C@@H]1CC[C@H](CO)CCO`: the growth is 102%. Consider `O=C(c1cnn2c1NC(c1ccc(F)cc1)C2)N1CCCCC1` (stereo unspecified), for which the growth was 106%. For the compound `COc1cc(/C=C/C(=O)CC(=O)/C=C/c2cc(Br)c(OC)c(OC)c2)cc(Br)c1OC`, the growth was 103%.

Regarding `CCCCNNC(=O)c1ccc(Br)cc1`, the growth is 78.1%.

As for `NC(=S)N/N=C1\c2ccccc2-c2c(F)c(F)c(F)c(F)c21`, the growth was 93.5%. On to `COc1c(O)c2c3c(c1OC)-c1ccccc1CC3N(S(=O)(=O)c1ccc(C)cc1)CC2` (stereo unspecified), for which the growth was 27.8%. On to `CN1CCN(C)c2cncc(Br)c2C1=O`, for which the growth was 105%. In the case of `CCC(C)Oc1cc(/C=N/NC(=O)c2cnn3c2NC(c2ccccc2)C3)ccc1OC` (stereo unspecified), the growth is 20.2%. Consider `COc1cc(OCc2cccc(-c3ccc(C(O)c4nccs4)cc3)c2C)cc(OC)c1C=O` (stereo unspecified), for which the growth was 71%.
